# Assays:
# [1] = target: T1, Serine/threonine-protein kinase BRSK1 (Homo sapiens) (UniProt Q8TDC3); conditions: at 1 µM
# T1 sequence (whole entry): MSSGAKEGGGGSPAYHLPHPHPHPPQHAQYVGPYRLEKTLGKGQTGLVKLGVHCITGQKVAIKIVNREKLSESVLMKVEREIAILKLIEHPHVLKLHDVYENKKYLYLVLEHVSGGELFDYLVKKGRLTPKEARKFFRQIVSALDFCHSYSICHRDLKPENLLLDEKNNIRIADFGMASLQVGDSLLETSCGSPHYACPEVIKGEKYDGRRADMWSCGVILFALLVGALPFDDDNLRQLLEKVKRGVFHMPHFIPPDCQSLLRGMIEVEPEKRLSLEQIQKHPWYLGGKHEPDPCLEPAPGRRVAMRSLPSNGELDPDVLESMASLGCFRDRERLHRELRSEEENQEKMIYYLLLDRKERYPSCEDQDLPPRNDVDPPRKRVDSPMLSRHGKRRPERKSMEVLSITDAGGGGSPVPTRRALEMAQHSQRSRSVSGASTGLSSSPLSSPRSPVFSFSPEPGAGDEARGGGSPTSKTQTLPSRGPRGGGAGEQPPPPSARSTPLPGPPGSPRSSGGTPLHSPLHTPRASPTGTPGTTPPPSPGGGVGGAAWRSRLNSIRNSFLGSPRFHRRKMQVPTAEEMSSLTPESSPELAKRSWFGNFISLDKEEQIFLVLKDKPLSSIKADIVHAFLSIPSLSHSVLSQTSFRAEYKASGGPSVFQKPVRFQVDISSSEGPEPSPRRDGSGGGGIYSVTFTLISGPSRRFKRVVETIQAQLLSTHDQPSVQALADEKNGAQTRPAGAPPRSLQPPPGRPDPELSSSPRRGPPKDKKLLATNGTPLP
# [2] = target: T1, Serine/threonine-protein kinase BRSK1 (Homo sapiens); conditions: at 10 µM
# [3] = target: T2, Serine/threonine-protein kinase BRSK2 (Homo sapiens) (UniProt Q8IWQ3); conditions: at 1 µM
# T2 sequence (whole entry): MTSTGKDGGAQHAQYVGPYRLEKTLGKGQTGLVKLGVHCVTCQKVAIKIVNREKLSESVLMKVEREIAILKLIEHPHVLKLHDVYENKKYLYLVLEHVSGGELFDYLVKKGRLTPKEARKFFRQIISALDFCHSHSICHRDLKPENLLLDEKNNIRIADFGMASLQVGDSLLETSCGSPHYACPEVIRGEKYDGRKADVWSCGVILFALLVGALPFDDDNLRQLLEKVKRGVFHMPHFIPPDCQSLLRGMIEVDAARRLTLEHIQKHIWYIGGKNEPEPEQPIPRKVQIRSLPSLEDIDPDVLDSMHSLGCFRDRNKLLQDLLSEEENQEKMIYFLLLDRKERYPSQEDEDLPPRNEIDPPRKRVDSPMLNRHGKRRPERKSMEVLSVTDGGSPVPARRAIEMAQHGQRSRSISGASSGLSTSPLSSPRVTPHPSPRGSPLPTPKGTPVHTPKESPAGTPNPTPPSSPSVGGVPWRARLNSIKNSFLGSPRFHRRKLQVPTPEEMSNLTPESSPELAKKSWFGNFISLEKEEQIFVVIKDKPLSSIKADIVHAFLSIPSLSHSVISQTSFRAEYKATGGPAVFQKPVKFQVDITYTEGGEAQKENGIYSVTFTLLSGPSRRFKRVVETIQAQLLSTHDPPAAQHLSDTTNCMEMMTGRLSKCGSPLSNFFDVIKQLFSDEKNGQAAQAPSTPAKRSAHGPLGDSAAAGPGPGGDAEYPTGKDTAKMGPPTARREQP
# [4] = target: T2, Serine/threonine-protein kinase BRSK2 (Homo sapiens); conditions: at 10 µM
# [5] = target: T3, Cyclin-dependent kinase 1/cyclin B1 (Homo sapiens) (UniProt P06493+P14635); conditions: at 1 µM
# [6] = target: T3, Cyclin-dependent kinase 1/cyclin B1 (Homo sapiens); conditions: at 10 µM
# [7] = target: T4, Cyclin-dependent kinase 2/cyclin A (Homo sapiens) (UniProt P24941+P20248+P78396); conditions: at 1 µM
# [8] = target: T4, Cyclin-dependent kinase 2/cyclin A (Homo sapiens); conditions: at 10 µM
# [9] = target: T5, Cyclin-dependent kinase 2/cyclin E (Homo sapiens) (UniProt P24864+P24941+O96020); conditions: at 1 µM
# [10] = target: T5, Cyclin-dependent kinase 2/cyclin E (Homo sapiens); conditions: at 10 µM
# [11] = target: T6, CDK3/cyclin E (Homo sapiens) (UniProt P24864+O96020+Q00526); conditions: at 1 µM
# [12] = target: T6, CDK3/cyclin E (Homo sapiens); conditions: at 10 µM
# [13] = target: T7, Cyclin-dependent kinase 5/CDK5 activator 1 (Homo sapiens) (UniProt Q00535+Q15078); conditions: at 1 µM
# [14] = target: T7, Cyclin-dependent kinase 5/CDK5 activator 1 (Homo sapiens); conditions: at 10 µM
# [15] = target: T7, Cyclin-dependent kinase 5/CDK5 activator 1 (Homo sapiens); conditions: at 1 µM; remark: listed apart in the source
# [16] = target: T7, Cyclin-dependent kinase 5/CDK5 activator 1 (Homo sapiens); conditions: at 10 µM; remark: listed apart in the source
# [17] = target: T8, CDK6/cyclin D3 (Homo sapiens) (UniProt P30281+Q00534); conditions: at 1 µM
# [18] = target: T8, CDK6/cyclin D3 (Homo sapiens); conditions: at 10 µM
# [19] = target: T9, Cyclin-dependent kinase 7/ cyclin H (Homo sapiens) (UniProt P51946+P50613); conditions: at 1 µM
# [20] = target: T9, Cyclin-dependent kinase 7/ cyclin H (Homo sapiens); conditions: at 10 µM
# T6 sequence (O96020 whole entry, looked up): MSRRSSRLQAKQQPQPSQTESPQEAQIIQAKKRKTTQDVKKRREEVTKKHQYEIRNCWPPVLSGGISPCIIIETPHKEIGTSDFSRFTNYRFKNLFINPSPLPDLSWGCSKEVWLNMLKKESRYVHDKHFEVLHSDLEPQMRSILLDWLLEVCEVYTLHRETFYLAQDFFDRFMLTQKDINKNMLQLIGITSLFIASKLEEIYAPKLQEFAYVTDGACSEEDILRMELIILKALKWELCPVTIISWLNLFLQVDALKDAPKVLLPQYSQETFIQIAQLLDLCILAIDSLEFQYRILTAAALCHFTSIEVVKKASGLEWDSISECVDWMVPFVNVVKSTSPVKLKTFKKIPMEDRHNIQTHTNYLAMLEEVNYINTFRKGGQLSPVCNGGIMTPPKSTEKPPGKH
# T6 sequence (P24864 whole entry, looked up): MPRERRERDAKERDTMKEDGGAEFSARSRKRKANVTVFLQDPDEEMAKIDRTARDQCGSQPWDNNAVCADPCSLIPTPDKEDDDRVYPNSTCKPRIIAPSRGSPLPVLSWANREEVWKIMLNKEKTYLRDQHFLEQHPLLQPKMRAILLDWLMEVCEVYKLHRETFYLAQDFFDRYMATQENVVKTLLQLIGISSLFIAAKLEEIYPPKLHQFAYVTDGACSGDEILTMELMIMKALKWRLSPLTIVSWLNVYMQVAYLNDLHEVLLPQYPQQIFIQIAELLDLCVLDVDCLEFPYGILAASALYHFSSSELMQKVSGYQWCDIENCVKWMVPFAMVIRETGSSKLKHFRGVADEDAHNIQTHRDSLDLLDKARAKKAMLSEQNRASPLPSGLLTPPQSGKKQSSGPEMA
# T6 sequence (Q00526 whole entry, looked up): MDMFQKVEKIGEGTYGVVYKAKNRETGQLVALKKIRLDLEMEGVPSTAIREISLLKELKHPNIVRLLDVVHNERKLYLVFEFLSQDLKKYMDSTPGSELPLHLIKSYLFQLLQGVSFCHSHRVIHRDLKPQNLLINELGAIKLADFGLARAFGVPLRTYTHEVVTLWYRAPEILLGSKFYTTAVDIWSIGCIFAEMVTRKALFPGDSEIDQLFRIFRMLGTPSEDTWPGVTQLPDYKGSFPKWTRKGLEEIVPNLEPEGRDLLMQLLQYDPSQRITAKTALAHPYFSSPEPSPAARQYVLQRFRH
# T7 sequence (Q00535 whole entry): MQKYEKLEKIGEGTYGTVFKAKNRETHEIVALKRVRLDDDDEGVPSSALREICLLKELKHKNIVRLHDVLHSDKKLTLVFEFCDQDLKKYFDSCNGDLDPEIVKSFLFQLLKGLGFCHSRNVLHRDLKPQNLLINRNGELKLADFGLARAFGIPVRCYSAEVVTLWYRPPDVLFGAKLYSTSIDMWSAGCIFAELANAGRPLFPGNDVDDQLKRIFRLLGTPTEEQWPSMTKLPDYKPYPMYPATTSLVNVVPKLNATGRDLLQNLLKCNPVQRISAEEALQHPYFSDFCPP
# T7 sequence (Q15078 99-307 partner limits assumed): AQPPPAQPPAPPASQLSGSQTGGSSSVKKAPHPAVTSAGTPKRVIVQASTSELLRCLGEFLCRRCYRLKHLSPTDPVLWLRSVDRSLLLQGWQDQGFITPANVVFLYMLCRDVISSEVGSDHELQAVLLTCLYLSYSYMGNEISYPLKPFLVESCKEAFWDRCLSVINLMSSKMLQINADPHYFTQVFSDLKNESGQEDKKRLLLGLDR
# T3 sequence (P06493 whole entry, looked up): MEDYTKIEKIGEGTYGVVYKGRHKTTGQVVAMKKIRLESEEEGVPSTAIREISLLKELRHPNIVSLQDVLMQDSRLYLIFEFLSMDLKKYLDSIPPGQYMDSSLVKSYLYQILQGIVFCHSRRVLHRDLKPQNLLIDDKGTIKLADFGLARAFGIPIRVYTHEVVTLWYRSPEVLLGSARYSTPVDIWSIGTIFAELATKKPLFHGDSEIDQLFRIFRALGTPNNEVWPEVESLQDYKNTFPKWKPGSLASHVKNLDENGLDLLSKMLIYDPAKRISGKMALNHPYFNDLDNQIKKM
# T3 sequence (P14635 whole entry, looked up): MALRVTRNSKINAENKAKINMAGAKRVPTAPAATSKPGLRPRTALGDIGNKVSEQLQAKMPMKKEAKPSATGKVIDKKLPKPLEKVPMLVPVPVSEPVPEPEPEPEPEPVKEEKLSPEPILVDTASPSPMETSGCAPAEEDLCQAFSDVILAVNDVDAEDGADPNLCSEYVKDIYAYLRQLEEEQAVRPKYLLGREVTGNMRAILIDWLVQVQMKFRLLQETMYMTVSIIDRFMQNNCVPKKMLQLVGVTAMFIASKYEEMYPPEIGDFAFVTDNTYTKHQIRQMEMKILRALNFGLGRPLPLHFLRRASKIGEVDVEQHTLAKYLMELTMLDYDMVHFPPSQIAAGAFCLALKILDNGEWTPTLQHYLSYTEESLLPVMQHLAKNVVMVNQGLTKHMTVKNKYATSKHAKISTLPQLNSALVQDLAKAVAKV
SMILES,residual activity [1] [%],residual activity [2] [%],residual activity [3] [%],residual activity [4] [%],residual activity [5] [%],residual activity [6] [%],residual activity [7] [%],residual activity [8] [%],residual activity [9] [%],residual activity [10] [%],residual activity [11] [%],residual activity [12] [%],residual activity [13] [%],residual activity [14] [%],residual activity [15] [%],residual activity [16] [%],residual activity [17] [%],residual activity [18] [%],residual activity [19] [%],residual activity [20] [%]
COc1ccc(OC)c2c(=S)c3ccccc3[nH]c12,78,76,99,89,100,94,85,80,85,74,92,73,97,58,105,67,90,85,123,87
Oc1ccc(Nc2nc(-c3ccc(Cl)cc3)cs2)cc1,81,90,125,126,111,84,101,78,100,93,108,80,102,90,120,98,112,101,106,89
O=[N+]([O-])c1ccc(-c2nc(-c3ccc(F)cc3)c(-c3ccncc3)[nH]2)cc1,97,101,118,103,102,103,90,79,105,96,91,85,95,94,108,98,101,101,101,90
CC[n+]1c(/C=C/N(C)c2ccccc2)n(-c2ccccc2)c2ccc(-c3nc4ccccc4s3)cc21,59,68,111,129,111,91,146,85,101,89,108,90,115,92,101,95,105,104,97,100
O=C(Nc1cccc(Nc2cc(Nc3cccc(C(F)(F)F)c3)ncn2)c1)C1CC1,67,29,83,47,92,89,120,71,99,76,100,77,89,63,101,57,94,69,88,80
COc1cc2ncnc(N3CCN(C(=O)Nc4ccc(Oc5ccccc5)cc4)CC3)c2cc1OC,79,91,113,126,119,109,117,92,98,96,79,75,95,55,108,75,82,86,90,93
